Measured values reported in the supplement of paper PMC11732987, “Enantioselective OTUD7B fragment discovery through chemoproteomics screening and high-throughput optimisation” (Communications Chemistry, 2025).

Assays:
Assay in all cases: log2 ratio of Biotin-Ahx-Ub-VS probe labelling (fragment/DMSO); higher = less target engagement (more negative = stronger competition), active = hit call of the paper (q ≤ 0.05, log2 ratio ≤ -1)
Settings in all cases: compound concentration: 200 uM; treatment time: 3 h
[1] = target: USP34 (UniProt Q70CQ2)
Sequence of USP34 (Q70CQ2 whole entry, the tested form may be a part): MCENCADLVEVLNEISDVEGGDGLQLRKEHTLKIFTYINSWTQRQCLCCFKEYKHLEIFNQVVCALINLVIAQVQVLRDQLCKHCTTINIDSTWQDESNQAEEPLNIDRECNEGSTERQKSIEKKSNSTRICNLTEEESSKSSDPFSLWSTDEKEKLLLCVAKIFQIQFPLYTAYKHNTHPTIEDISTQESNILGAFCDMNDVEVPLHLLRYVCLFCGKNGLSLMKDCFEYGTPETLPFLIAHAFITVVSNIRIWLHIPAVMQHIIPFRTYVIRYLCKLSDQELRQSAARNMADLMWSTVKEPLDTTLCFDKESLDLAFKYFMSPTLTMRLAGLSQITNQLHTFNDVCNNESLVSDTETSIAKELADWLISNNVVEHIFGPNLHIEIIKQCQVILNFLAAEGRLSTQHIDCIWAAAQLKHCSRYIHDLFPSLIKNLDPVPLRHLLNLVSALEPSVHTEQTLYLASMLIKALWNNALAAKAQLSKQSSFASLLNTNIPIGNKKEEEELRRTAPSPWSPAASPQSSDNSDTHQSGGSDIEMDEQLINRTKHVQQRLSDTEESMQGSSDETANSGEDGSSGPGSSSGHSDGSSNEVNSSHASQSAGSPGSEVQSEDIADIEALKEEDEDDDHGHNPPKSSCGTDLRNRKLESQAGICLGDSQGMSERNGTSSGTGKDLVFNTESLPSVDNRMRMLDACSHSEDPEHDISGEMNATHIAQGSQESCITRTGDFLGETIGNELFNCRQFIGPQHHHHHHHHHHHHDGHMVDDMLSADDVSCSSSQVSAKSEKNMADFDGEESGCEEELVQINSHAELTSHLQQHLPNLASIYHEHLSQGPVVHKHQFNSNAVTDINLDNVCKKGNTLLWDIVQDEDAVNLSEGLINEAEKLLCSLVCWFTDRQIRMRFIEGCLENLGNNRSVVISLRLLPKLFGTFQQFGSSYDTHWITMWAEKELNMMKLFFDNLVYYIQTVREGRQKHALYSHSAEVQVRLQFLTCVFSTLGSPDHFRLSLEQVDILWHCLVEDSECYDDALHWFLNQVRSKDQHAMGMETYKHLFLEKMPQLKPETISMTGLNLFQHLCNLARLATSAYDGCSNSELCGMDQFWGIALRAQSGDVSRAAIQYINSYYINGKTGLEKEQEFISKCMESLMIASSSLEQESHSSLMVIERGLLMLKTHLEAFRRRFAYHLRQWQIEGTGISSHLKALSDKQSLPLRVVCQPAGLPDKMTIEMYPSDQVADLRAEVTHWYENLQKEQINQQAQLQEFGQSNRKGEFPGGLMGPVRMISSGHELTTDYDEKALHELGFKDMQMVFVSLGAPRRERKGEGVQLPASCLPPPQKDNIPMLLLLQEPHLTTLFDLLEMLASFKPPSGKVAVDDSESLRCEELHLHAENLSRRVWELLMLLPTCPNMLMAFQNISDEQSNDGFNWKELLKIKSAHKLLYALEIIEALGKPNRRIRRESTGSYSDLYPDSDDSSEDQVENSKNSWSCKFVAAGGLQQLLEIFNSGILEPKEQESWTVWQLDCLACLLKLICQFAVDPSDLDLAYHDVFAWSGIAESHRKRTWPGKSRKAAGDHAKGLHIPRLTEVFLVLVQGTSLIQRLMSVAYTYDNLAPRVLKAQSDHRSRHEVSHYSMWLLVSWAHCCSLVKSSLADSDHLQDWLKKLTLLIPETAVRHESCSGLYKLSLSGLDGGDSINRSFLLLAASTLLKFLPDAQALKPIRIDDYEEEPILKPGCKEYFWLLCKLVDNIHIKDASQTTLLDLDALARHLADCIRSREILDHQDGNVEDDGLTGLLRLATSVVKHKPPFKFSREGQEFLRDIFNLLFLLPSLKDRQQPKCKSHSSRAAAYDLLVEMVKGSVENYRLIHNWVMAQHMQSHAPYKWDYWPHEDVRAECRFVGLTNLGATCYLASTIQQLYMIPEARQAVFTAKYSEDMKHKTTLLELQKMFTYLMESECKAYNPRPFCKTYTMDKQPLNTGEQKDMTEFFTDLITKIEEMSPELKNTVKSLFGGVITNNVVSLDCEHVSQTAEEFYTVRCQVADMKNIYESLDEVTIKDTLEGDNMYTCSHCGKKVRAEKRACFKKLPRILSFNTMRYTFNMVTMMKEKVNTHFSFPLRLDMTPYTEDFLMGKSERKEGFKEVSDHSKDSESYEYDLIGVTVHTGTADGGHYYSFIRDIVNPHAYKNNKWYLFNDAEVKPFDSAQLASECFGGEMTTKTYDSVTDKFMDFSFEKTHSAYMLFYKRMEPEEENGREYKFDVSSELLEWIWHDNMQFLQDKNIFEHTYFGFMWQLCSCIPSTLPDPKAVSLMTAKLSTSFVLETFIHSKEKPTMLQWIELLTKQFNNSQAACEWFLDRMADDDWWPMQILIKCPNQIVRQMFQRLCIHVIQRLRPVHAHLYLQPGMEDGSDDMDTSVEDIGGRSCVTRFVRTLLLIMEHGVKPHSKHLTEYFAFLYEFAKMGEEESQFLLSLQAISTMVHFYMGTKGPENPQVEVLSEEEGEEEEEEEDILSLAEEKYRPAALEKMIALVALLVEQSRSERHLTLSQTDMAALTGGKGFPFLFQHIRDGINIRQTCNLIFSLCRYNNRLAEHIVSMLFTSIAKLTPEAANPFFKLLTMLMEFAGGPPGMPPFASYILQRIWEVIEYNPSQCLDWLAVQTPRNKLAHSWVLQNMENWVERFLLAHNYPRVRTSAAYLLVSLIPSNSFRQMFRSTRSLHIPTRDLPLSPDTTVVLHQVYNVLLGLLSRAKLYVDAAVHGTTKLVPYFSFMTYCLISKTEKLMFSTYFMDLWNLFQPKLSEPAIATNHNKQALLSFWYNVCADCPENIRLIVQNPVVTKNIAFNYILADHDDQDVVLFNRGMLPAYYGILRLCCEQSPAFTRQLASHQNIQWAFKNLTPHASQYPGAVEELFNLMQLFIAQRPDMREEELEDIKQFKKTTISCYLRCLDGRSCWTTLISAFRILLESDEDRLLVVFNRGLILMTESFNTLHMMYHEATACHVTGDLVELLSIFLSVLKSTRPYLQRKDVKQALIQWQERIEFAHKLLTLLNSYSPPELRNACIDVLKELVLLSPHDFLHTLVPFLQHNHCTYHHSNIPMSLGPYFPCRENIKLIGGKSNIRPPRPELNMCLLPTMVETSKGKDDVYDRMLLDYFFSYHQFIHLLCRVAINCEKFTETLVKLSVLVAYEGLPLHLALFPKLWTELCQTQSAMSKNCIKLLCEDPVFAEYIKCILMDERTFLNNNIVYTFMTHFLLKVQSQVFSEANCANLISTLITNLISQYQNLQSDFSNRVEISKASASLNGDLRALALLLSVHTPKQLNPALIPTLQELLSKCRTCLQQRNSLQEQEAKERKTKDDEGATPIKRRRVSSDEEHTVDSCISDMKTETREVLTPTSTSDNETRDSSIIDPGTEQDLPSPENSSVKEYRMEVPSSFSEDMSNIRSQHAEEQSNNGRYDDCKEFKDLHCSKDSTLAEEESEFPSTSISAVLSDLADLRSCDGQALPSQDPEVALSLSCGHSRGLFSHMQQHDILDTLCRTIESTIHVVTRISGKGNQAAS
Outline: (§1)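 Average log2 ratios of fragment over vehicle were obtained by unpaired t-test from global-median-normalised Spectronaut label-free quantities. Proteins with ≥2 unique peptides were included. HEK293T lysate (495 µg per sample) was treated in triplicate with fragment at 200 µM or vehicle for 3 h, then with Biotin-Ahx-Ub-VS at 0.5 µM final for 1 h, and labelled DUBs were NeutrAvidin-enriched and run by diaPASEF LC-MS/MS.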

[2] = target: T1, USP36 (UniProt Q9P275)
T1 sequence (whole entry): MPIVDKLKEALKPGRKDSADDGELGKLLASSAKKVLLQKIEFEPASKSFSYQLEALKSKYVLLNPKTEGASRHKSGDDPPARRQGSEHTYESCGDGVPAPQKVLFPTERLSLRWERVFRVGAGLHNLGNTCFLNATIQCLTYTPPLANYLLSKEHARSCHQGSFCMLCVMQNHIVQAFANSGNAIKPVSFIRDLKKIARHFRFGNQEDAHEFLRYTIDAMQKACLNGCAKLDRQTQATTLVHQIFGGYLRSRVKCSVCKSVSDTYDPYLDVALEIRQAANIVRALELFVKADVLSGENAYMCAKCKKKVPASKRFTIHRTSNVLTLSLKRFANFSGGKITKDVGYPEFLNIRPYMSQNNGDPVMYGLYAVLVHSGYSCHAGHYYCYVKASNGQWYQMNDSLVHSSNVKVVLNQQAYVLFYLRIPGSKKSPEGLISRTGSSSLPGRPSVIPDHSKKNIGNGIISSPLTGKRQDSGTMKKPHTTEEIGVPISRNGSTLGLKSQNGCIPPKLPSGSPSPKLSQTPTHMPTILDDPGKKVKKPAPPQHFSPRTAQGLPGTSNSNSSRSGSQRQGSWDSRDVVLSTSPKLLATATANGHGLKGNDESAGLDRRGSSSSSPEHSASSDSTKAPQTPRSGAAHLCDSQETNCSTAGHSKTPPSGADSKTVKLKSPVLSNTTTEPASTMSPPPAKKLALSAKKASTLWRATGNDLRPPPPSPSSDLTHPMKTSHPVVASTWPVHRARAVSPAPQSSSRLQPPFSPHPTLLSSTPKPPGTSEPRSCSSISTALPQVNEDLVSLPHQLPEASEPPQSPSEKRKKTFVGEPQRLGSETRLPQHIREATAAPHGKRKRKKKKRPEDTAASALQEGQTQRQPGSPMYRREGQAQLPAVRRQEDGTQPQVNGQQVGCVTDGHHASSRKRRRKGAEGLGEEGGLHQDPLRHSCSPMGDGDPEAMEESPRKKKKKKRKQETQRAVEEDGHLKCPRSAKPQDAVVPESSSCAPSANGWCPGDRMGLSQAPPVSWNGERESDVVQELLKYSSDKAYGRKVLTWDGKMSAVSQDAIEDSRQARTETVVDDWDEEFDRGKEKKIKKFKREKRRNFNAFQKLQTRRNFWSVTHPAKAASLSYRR
Outline: as §1

[3] = target: T2, USP38 (UniProt Q8NB14)
T2 sequence (whole entry): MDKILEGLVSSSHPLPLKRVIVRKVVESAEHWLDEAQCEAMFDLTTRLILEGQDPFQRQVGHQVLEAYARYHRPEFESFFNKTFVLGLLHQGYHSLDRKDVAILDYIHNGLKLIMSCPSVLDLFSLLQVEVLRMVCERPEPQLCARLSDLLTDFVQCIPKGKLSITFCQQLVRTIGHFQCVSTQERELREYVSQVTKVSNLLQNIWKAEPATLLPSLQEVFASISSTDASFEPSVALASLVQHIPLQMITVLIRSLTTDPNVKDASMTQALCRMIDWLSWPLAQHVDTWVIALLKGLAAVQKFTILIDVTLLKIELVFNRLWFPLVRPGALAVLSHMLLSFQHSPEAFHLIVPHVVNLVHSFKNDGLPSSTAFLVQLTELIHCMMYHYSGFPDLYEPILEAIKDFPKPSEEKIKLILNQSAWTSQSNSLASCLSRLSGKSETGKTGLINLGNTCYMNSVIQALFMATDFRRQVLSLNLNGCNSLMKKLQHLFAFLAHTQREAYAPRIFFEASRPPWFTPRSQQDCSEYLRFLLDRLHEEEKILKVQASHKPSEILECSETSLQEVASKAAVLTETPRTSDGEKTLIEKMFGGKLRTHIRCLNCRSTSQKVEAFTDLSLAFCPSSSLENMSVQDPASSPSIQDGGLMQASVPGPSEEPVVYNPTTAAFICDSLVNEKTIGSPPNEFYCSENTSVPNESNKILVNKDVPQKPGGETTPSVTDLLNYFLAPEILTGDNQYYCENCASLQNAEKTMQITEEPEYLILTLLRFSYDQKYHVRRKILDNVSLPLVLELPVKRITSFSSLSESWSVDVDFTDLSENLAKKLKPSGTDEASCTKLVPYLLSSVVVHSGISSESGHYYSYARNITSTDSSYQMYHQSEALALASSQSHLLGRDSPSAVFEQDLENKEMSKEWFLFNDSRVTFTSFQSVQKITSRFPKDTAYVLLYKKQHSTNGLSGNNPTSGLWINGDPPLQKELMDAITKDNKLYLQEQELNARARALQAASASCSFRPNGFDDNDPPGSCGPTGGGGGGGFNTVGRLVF
Outline: as §1

[4] = target: T3, USP39 (UniProt Q53GS9)
T3 sequence (whole entry): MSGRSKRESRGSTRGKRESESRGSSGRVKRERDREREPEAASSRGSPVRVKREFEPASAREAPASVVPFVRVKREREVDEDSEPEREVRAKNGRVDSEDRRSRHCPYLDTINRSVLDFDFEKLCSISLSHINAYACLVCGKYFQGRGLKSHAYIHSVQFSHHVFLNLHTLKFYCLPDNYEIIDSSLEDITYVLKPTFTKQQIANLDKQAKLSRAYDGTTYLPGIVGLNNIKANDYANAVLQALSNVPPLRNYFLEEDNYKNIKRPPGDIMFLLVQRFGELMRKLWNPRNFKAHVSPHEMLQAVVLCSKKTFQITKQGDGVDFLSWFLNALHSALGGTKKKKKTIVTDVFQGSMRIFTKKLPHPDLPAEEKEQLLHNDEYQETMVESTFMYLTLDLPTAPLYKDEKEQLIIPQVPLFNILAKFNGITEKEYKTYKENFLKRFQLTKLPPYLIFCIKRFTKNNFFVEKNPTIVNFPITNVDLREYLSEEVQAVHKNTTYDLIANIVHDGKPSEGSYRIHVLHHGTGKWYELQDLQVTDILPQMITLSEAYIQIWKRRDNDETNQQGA
Outline: as §1

[5] = target: T4, USP4 (UniProt Q13107)
T4 sequence (whole entry): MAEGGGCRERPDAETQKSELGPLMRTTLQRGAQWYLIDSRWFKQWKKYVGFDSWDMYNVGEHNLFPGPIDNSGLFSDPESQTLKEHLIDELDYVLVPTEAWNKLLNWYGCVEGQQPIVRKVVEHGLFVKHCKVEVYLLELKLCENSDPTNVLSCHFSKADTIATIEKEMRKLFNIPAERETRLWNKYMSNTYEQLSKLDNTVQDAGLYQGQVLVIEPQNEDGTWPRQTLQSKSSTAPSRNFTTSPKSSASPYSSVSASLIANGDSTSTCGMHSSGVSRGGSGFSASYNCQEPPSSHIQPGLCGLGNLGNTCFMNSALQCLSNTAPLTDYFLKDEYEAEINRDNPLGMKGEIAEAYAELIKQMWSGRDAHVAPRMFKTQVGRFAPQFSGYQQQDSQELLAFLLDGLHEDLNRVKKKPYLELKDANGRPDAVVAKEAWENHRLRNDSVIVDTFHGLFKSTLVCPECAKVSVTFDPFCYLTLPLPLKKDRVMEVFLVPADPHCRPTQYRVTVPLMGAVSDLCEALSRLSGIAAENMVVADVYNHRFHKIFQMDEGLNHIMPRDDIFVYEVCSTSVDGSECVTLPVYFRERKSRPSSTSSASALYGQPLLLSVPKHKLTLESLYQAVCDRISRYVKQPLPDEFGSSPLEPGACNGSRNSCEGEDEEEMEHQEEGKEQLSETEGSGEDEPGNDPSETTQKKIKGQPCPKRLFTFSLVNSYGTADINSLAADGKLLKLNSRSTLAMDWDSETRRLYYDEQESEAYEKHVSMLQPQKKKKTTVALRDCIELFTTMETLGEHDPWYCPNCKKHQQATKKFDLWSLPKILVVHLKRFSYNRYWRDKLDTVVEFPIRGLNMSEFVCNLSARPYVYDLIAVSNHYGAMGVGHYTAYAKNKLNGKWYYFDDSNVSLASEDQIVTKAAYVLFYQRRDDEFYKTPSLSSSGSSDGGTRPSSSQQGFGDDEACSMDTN
Outline: as §1

Measured: log2 ratio of Biotin-Ahx-Ub-VS probe labelling

Cc1cc(Cl)ccc1NC(=O)CCl
inactive: [1] -0.254 | [2] -0.182 | [3] -0.0702 | [4] 0.072 | [5] -0.0162
